Assay results reported in PubChem BioAssay AID1159580 (chemical genetic matrix, 2015).
Where “and” joins values, the source holds several entries; their conditions need not be identical. Identical values can stand only once. In all, about 5,500 compounds went through this assay and about 2,000 (36%) were called active. About 18% were inconclusive and are not listed. No stated cut-off is given here; in the data, active means normalized growth mostly below about 0.91 (no sharp cut-off); inconclusive means no clear call, values can overlap the other calls; inactive means mostly above about 0.92. The list shows a part of the results.

Assay: chemical genetic growth profiling, strain panel (AID 1159580);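 further: tested at 20 µM; growth read once vehicle control cultures reached saturation at 30 °C; 1 = growth at the plate median or of vehicle wells; lower values mean less growth of the strain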
Conditions: S. cerevisiae deletion strains, growth OD

Measured: normalized growth

COC(=O)[C@@H]1C(O)CC[C@H]2CN3CCc4c([nH]c5ccccc45)[C@@H]3C[C@@H]21 (some centres not stated)
inactive: locus YAL013W, strain DEP1, hits give low values 0.998 | locus YAL021C, strain ccr4, hits give low values 1.01 | locus YAL026C, strain drs2, hits give low values 1.01 | locus YAL030W, strain snc1, hits give low values 1.01 | locus YBL061C, strain skt5, hits give low values 1.01 | locus YBR009C, strain hhf1, hits give low values 0.998 | locus YBR021W, strain FUR4, hits give low values 1.01 | locus YBR023C, strain chs3, hits give low values 1.02 | locus YBR171W, strain sec66, hits give low values 1.02 | locus YBR229C, strain ROT2, hits give low values 0.99 | locus YBR231C, strain swc5, hits give low values 0.999 | locus YBR279W, strain paf1, hits give low values 1.02 | locus YCL011C, strain gbp2, hits give low values 1.01 | locus YCL016C, strain dcc1, hits give low values 1.02 | locus YCL029C, strain bik1, hits give low values 0.993 | locus YCL061C, strain MRC1, hits give low values 1.01 | locus YCL069W, strain vba3, hits give low values 1.01 | locus YCR088W, strain abp1, hits give low values 1.01 | locus YDL005C, strain med2, hits give low values 1.01 | locus YDL035C, strain GPR1, hits give low values 0.994 | locus YDL040C, strain nat1, hits give low values 1.01 | locus YDL074C, strain BRE1, hits give low values 1.01 | locus YDL101C, strain DUN1, hits give low values 0.99 | locus YDL134C, strain PPH21, hits give low values 0.996 | locus YDL185W, strain tfp1, hits give low values 0.971 | locus YDL192W, strain arf1, hits give low values 0.983 | locus YDR001C, strain nth1, hits give low values 1.02 | locus YDR069C, strain doa4, hits give low values 0.999 | locus YDR101C, strain arx1, hits give low values 1 | locus YDR137W, strain rgp1, hits give low values 1.02 | locus YDR150W, strain NUM1, hits give low values 0.973 | locus YDR159W, strain sac3, hits give low values 0.996 | locus YDR162C, strain NBP2, hits give low values 1.02 | locus YDR195W, strain ref2 1.02 | locus YDR297W, strain sur2, hits give low values 1.03 | locus YDR318W, strain mcm21, hits give low values 0.981 | locus YDR334W, strain swr1, hits give low values 1.02 | locus YDR335W, strain msn5, hits give low values 1.02 | locus YDR388W, hits give low values 0.999 | locus YDR392W, strain spt3, hits give low values 0.92 | locus YDR502C, strain sam2, hits give low values 1.01 | locus YEL003W, strain gim4, hits give low values 1.02 | locus YEL037C, strain rad23, hits give low values 1.03 | locus YEL061C, strain CIN8 (second series), hits give low values 1.02 | locus YEL061C, strain CIN8, hits give low values 0.998 | locus YER015W, strain faa2, hits give low values 1.01 | locus YER016W, strain bim1, hits give low values 1.02 | locus YER110C, hits give low values 0.982 | locus YER111C, strain swi4, hits give low values 1.01 | locus YER155C, strain BEM2 (second series), hits give low values 1.01 | locus YER155C, strain BEM2, hits give low values 0.992 | locus YER167W, strain BCK2, hits give low values 0.979 | locus YFR010W, strain ubp6, hits give low values 1.01 | locus YGL078C, strain dbp3, hits give low values 0.982 | locus YGL086W, strain mad1, hits give low values 0.955 | locus YGL167C, strain pmr1, hits give low values 1.01 | locus YGL173C, strain kem1, hits give low values 1 | locus YGL227W, strain vid30, hits give low values 1.02 | locus YGL240W, strain doc1, hits give low values 0.992 | locus YGL248W, strain PDE1, hits give low values 0.982 | locus YGL253W, strain hxk2, hits give low values 1.02 | locus YGR078C, strain PAC10, hits give low values 1 | locus YGR135W, strain pre9, hits give low values 1.01 | locus YGR229C, strain SMI1, hits give low values 1.03 | locus YGR252W, strain gcn5, hits give low values 1.01 | locus YHR013C, strain ard1, hits give low values 1.02 | locus YHR027C, strain rpn1, hits give low values 1.02 | locus YHR030C, strain SLT2, hits give low values 0.991 and 1.02 | locus YHR079C, strain IRE1 (second series), hits give low values 1.01 | locus YHR079C, strain IRE1, hits give low values 1.02 | locus YHR094C, strain hxt1, hits give low values 0.974 | locus YHR129C, strain ARP1, hits give low values 0.998 | locus YHR142W, strain chs7, hits give low values 1.02 | locus YHR200W, strain rpn10, hits give low values 0.988 | locus YIL066C, strain RNR3, hits give low values 0.984 | locus YIL073C, strain SPO22, hits give low values 0.915 | locus YIL125W, strain kgd1, hits give low values 0.981 | locus YIR030C, strain dcg1, hits give low values 0.994 | locus YJL092W, strain hpr5, hits give low values 1.01 | locus YJL095W, strain BCK1 (second series), hits give low values 1 | locus YJL095W, strain BCK1, hits give low values 1.03 and 1.02 | locus YJL115W, strain asf1, hits give low values 1.02 | locus YJL129C, strain trk1, hits give low values 1.03 | locus YJL134W, strain LCB3, hits give low values 0.985 | locus YJL154C, strain vps35, hits give low values 1.02 | locus YJL164C, strain tpk1, hits give low values 0.999 | locus YJL166W, strain qcr8, hits give low values 1.01 | locus YJL168C, strain set2, hits give low values 1 | locus YJL187C, strain SWE1 (second series), hits give low values 0.995 | locus YJL187C, strain SWE1, hits give low values 1.01 | locus YJR043C, strain POL32, hits give low values 0.998 | locus YJR066W, strain TOR1, hits give low values 0.954
